Source: PubChem BioAssay (Broad Institute)
The entries come from a sample that favours hits as a whole.
Tgondii IFNg: T. gondii growth inhibition with IFN-gamma, primary screen, cell-based; activity change, negative = inhibition, % (test concentration not listed); Toxoplasma gondii growth in IFN-gamma-treated host cells; stronger effect = lower value; 69,000 compounds, 3.8% hits; in the data active = activity change below about -70%, passing the limit was not always enough;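 also: host cells are HeLa cells infected with Toxoplasma gondii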
Of the large screens only hits and unclear results are named; the others gave an inactive call; ! = a repeat was not active.

Cc1cccc(-n2c(CC#N)n[nH]c2=S)c1	none
Cc1cnccc1N1CCCN(C(=O)Cc2nonc2C)CC1	none
CCOC(=O)c1nc(NCCOC)c2ccccc2n1	none
CN1C(=O)c2cc(NC(=O)c3ccc(C(F)(F)F)cc3)ccc2OC[C@H]2O[C@H](CC(=O)NCc3ccc4c(c3)OCO4)CC[C@@H]21	Tgondii IFNg -75
CCCCNC(=O)CC1N=C2c3ccccc3N=C(SCc3ccc(C)cc3)N2C1=O (stereo not drawn)	none
CCN1c2cc(C)ccc2-n2cccc2C12CCN(C(=O)c1ccccc1OC)CC2	none
CCOc1ccc(NC(=O)N2CCC3(CC2)c2cccn2-c2ccc(C)cc2N3CC)cc1	none
Cc1c(-c2ccccc2)sc(N)c1C#N	none
COCCNC(=O)c1ccc2c(c1)N(C)C(CC(=O)N1CC=CCC1)CO2 (stereo not drawn)	none
Cc1cc(C(C)(C)CC(C)(C)C)ccc1OCCOCC[N+](C)(C)Cc1ccccc1	Tgondii IFNg -85
CCS(=O)(=O)N1Cc2nccn2CC(COc2cccnc2)C1 (stereo not drawn)	none
CCN1c2cc(C)ccc2-n2cccc2C12CCN(S(=O)(=O)c1ccc3c(c1)oc(=O)n3C)CC2	none
Cc1ccc(-c2nnc(-c3nc(NC(C)c4ccccc4)c4ccccc4n3)o2)cc1 (stereo not drawn)	none
CCN1c2cc(C)ccc2-n2cccc2C12CCN(C(=O)NCc1ccccc1)CC2	none
S=C(NCCCn1ccnc1)Nc1cc(Cl)ccc1Cl	none
COc1ccccc1-c1cc(C(=O)Nc2cccc(CCc3ccncc3)c2)[nH]n1	Tgondii IFNg -92
NCC1Cc2cc(-c3ccc(Cn4ccnc4)cc3)cc(F)c2O1 (stereo not drawn)	none
CCOC(=O)C1=C(N)Oc2ccc(Br)cc2[C@H]1[C@H](C#N)C(=O)OCC	Tgondii IFNg -75
COC(=O)[C@H]1CN(C(=O)CCn2nc(C)cc2C)C[C@@H]1c1ccccc1F	none
CCc1nc(CN2CCC(c3[nH]ncc3-c3ccccc3)CC2)c(C)[nH]1	none
Cc1cc(CC(C)NC(=O)CSCc2ccccc2Cl)n[nH]1 (stereo not drawn)	none
Cc1ccc(NC(=O)c2nc(Nc3ccccc3)c3ccccc3n2)c(C)c1	none
Cc1nn(Cc2nnc(SCc3c(F)cccc3Cl)n2C)c(C)c1Br	none
Cc1nc(NC(C)C)nc2c1CCN(C(=O)c1ccn[nH]1)CC2	none
NC(=O)c1sc(-c2ccsc2)cc1NC(=O)c1cccs1	none
O=C(NC1CCNCC1)c1[nH]ncc1NC(=O)c1c(Cl)cccc1Cl	Tgondii IFNg -72
Cn1cnc2cc3c(Nc4cccc(Br)c4)ncnc3cc21	none
O=c1c(Cl)c(-n2cccn2)cnn1-c1ccc(Cl)cc1Cl	none
CCn1cnc2c1C(C(=O)O)CN(Cc1c(C)noc1C)C2 (stereo not drawn)	none
COc1cc(N(C)CCc2ccncc2)ncn1	none
CCCCC(CC)CN=C(N)NC(N)=NCCCCCCN=C(N)NC(N)=NCC(CC)CCCC (stereo not drawn)	Tgondii IFNg -79
C=CCNC(=O)c1ccc(-c2cnc3ccccc3c2)o1	Tgondii IFNg -82
COC(=O)c1sccc1-n1c(C)ccc1C	none
O=S(=O)(Nc1ccccc1N1CCOCC1)c1cc(Cl)sc1Cl	Tgondii IFNg -85
CC(C)Nc1nc2cc(Cl)c(Cl)cc2n1[C@H]1O[C@@H](CO)[C@H](O)[C@@H]1O	none
CCOc1ccc(NC(=O)N2CCN(Cc3nc(-c4ccc(OCC)cc4)oc3C)CC2)cc1	none
OCCN1CCN(CCCN2c3ccccc3Sc3ccc(C(F)(F)F)cc32)CC1	Tgondii IFNg -97!
Cc1ccc(CN2CC[C@H]3[C@@H]2CCN3CC2CCOCC2)s1	none
Clc1ccc(-c2nc3cc(CN4CCCCC4)ccc3o2)cc1	none
CC(C)CCN1C2(CCN(C(=O)Cc3cccnc3)C2)c2ccccc2S1(=O)=O (stereo not drawn)	none
COc1ccc(NC(=O)c2nc(Nc3ccc(C)cc3)c3ccccc3n2)c(OC)c1	Tgondii IFNg -111.5
CCCC(=O)Nc1ccc2c(c1)OC[C@@H](C)N(S(=O)(=O)c1cn(C)cn1)C[C@@H](C)[C@H](OC)CN(C)C2=O	none
Cc1nn(C)c(C)c1-c1ccnc(NCCN2CCN(C(C)C)CC2)n1	none
Cc1cccc(C)c1NC(=O)CN1CCC(Nc2nc3c(c(=O)[nH]2)CCCC3)CC1	none
Cc1ccc(NC(=O)CN2C(=O)CCc3cc(S(=O)(=O)N4CCCCC4)ccc32)cc1F	none
O=C(C1CCCCC1)N1C[C@@H]2N[C@H](C1)C2c1ccc(-c2ccccc2F)cc1 (stereo partly drawn)	none
COc1ccccc1C(CN)N1CCCCC1 (stereo not drawn)	none
Cc1ccc(NC(=O)CN2C(=O)CCc3cc(S(=O)(=O)N4CCCC4)ccc32)cc1C	none
O=c1cc(O)c2ccccc2n1-c1ccccc1	none
Cc1ccc(C2(O)CCN(C(=O)c3n[nH]c4c3CCC4)CC2)nc1	none
Cc1c(CN(C)c2ccc(-c3nccn3C)nn2)[nH]c2ccccc12	Tgondii IFNg -96
COCC(NC1CCN(c2cccc(C)c2C)CC1)c1ccnn1C (stereo not drawn)	none
Cc1ccc(-c2ccc(=O)[nH]n2)cc1-n1cnnc1	none
c1cncc(OC2CCN(Cc3cc4n(n3)CCCNC4)CC2)c1	none
O=C(c1cccc(O)c1)N1C[C@H]2OC(=O)N(CCCc3ccc(F)cc3)[C@H]2C1	none
CC(C)(C)c1noc(C2CCN(S(=O)(=O)c3ccc4c(c3)OCCO4)C2)n1 (stereo not drawn)	none
Cc1c(C(=O)CSc2ccc(Cl)cc2)sc2ccc(Cl)cc12	none
O=C(Cn1ncc2c(N3CCN(c4ccccn4)CC3)ncnc21)Nc1ccccc1Cl	none
CCc1ccc(NC(=O)Cn2ncc3c(N4CCCCC4)ncnc32)cc1	none
CCc1c(C)[nH]n2c(=O)cc(Cc3ccc(F)cc3)nc12	Tgondii IFNg -103
